Inconclusive results are not listed. Values without a mark were called inactive. Active and inactive are the calls of the source. Calls follow the shape of the dose curve; as a rule, active = well fitted curve in the direction sought with a large enough effect; inconclusive = small, poorly fitted or top-dose-only effect, or another doubt; inactive = no such curve, though single readings can be large; an effect the other way counts as inactive or inconclusive.

One test relates to MCC-13. Put plainly: qHTS assay to identify novel small-molecules to repurpose for Merkel cell carcinoma treatment (AID 1296009). Also: nearly all actives have a fitted effect of over 60% in size. The settings on record: MCC and control cell lines, CellTiter-Glo viability, 72 h; series mostly up to 46 µM. A digest of the protocol:
(§1)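 Dose-response viability screen; 72 hr exposure at 37 degree celsius; CellTiter-Glo added, 10 min room temperature, luminescence read; RLUs scaled between no-cell and DMSO wells.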
In general terms: qHTS replaces the single test concentration by a dilution series.

The subject of the next test is MCC-26. The test is described as above. The settings on record: MCC and control cell lines, CellTiter-Glo viability, 72 h; series mostly up to 46 µM. In outline: as §1
In general terms: In ATP-based viability assays light output follows the ATP content of the culture.

In a further test the test system is MKL-1. The test is described as above. The conditions noted are these: MCC and control cell lines, CellTiter-Glo viability, 72 h; series mostly up to 46 µM. A digest of the protocol: as §1
Another test concerns UISO. Described as above. The settings on record: MCC and control cell lines, CellTiter-Glo viability, 72 h; series mostly up to 46 µM. A digest of the protocol:
as §1

The next test deals with WaGa. The test is described as above. The settings on record: MCC and control cell lines, CellTiter-Glo viability, 72 h; series mostly up to 46 µM. A digest of the protocol: as §1
A further test relates to NIH3T3. Described as above. The conditions noted are these: MCC and control cell lines, CellTiter-Glo viability, 72 h; series mostly up to 44.8 µM. In outline: as §1
The next test concerns MKL-2. The test is described as above. The conditions noted are these: MCC and control cell lines, CellTiter-Glo viability, 72 h; series mostly up to 46 µM. In outline:
as §1

Another test deals with C33A. In words: Primary qHTS to identify gynecologic anti-cancer compounds using libraries of approved drugs and bioactive compounds (AID 1345084). Also: nearly all actives have a fitted effect of over 55% in size. The conditions noted are these: Gynecologic cancer cell panel viability, ATPlite luminescence, 48 h; series mostly up to 57.5 µM. A digest of the protocol:
(§2)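 Five-concentration response, 48 h; readout is ATP-driven luciferase luminescence.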

A further test deals with CAOV3. Described as above. The conditions noted are these: Gynecologic cancer cell panel viability, ATPlite luminescence, 48 h; series mostly up to 57.5 µM. In outline: as §2
A further test deals with CASKI. Described as above. The conditions noted are these: Gynecologic cancer cell panel viability, ATPlite luminescence, 48 h; series mostly up to 57.5 µM. A digest of the protocol:
as §2

A further test concerns HeLa. The description is as above. The settings on record: Gynecologic cancer cell panel viability, ATPlite luminescence, 48 h; series mostly up to 57.5 µM. A digest of the protocol:
as §2

For the next test, the system named is Hek293T. The description is as above. The conditions noted are these: Gynecologic cancer cell panel viability, ATPlite luminescence, 48 h, control line for the selectivity index; series mostly up to 57.5 µM. A digest of the protocol: as §2
For another test, the system named is JEG-3. The description is as above. The conditions noted are these: Gynecologic cancer cell panel viability, ATPlite luminescence, 48 h; series mostly up to 57.5 µM. A digest of the protocol:
as §2

Another test concerns PA-1. The test is described as above. The conditions noted are these: Gynecologic cancer cell panel viability, ATPlite luminescence, 48 h; series mostly up to 57.5 µM. A digest of the protocol:
as §2

The next test relates to SKOV3. The test is described as above. The settings on record: Gynecologic cancer cell panel viability, ATPlite luminescence, 48 h; series mostly up to 57.5 µM. A digest of the protocol: as §2
Another test has as its system Tov-21-G. Described as above. The settings on record: Gynecologic cancer cell panel viability, ATPlite luminescence, 48 h; series mostly up to 57.5 µM. A digest of the protocol:
as §2

For another test, the system named is Tov112D. The test is described as above. The settings on record: Gynecologic cancer cell panel viability, ATPlite luminescence, 48 h; series mostly up to 57.5 µM. A digest of the protocol: as §2
The next test concerns Es-2. Described as above. The settings on record: Gynecologic cancer cell panel viability, ATPlite luminescence, 48 h; series mostly up to 57.5 µM. In outline:
as §2

The test system of a further test is OV90. The description is as above. The settings on record: Gynecologic cancer cell panel viability, ATPlite luminescence, 48 h; series mostly up to 57.5 µM. In outline:
as §2
% is scaled to controls: 0 for no effect and ±100 for the full control effect; potency is read from the fitted curve at half-maximal effect.

In the case of `N=C1SC(=Cc2ccc(-c3ccc4c(c3)C(=O)NC4=O)o2)C(=O)N1c1ccc(Br)cc1`, the Potency entry with MCC-13, in the test on MCC-26, in the test on MKL-1, in the test on UISO and with WaGa was “inactive” in each case.
Turning to `CCCCCCCCCCCCCCCC(=O)O[C@H]1[C@@H](O)[C@@H](O)[C@@H]([C@H](NC(=O)[C@@H]2C[C@@H](CCC)CN2C)[C@H](C)Cl)O[C@@H]1SC`, the Potency entry with MCC-13, in the test on MCC-26, in the test on MKL-1, in the test on NIH3T3, with UISO and with WaGa was “inactive” in each case.
For `C=C1c2cccc(O)c2C(O)=C2C(=O)[C@@]3(O)C(O)=C(C(N)=O)C(=O)[C@@H](N(C)C)[C@@H]3[C@@H](O)[C@H]12`, the Potency entry in the test on MCC-13, in the test on MCC-26, in the test with MKL-1, with UISO and with WaGa was “inactive” each time.
For the compound `O=C(C=Cc1ccc(O)cc1)c1ccc(O)cc1O`, the Potency result in the test with MCC-13, in the test with MCC-26, in the test with MKL-1 and in the test on WaGa was “inactive” in each case.
In the case of `NCc1c[nH]c(=S)n1[C@H]1CCc2c(F)cc(F)cc2C1`, the Potency result in the test with MCC-13 and in the test on MCC-26 was “inactive” throughout. Moreover, in the test with MKL-2, the Potency is 20.9 µM (active).
In the case of `Cc1nn(Cc2ccccc2Cl)c(C)c1CN(C)CC(O)COc1ccc(Cl)cc1` (stereo unspecified), the Potency entry in the test on MCC-13, with MCC-26, in the test with MKL-1 and in the test on WaGa was “inactive” throughout.
As for `Cc1ccc(S(=O)(=O)OCC(=O)Nc2ccc(C(=O)O)c(O)c2)cc1`, the Potency result in the test with MCC-13, in the test with MCC-26, in the test with MKL-2 and in the test with UISO was “inactive” throughout.
Turning to `O=C(Nc1cccc2c(=O)cc(-c3nn[nH]n3)oc12)c1ccc(OCCCCc2ccccc2)cc1`, the Potency result with MCC-13, with MCC-26, in the test with MKL-1, in the test on WaGa, with C33A and in the test on CAOV3 was “inactive” each time. In addition, the Potency result with CASKI, in the test with HeLa, with Hek293T, in the test with JEG-3, in the test with PA-1 and in the test with SKOV3 was “inactive” throughout. For the same compound, the Potency result in the test with Tov-21-G and with Tov112D was “inactive” in each case.
For `COC1CCC(C(=O)c2ccc3nc4c(cc3c2)CCCO4)CC1` (stereo unspecified), the Potency result in the test on MCC-13, with MCC-26, in the test with MKL-1, in the test with MKL-2 and in the test on WaGa was “inactive” in each case.
For the compound `COc1cc([C@H]2Oc3cc([C@H]4Oc5cc(O)cc(O)c5C(=O)[C@H]4O)ccc3O[C@H]2CO)ccc1O`, the Potency result in the test on MCC-13, in the test on MCC-26, in the test with MKL-1, in the test on UISO and with WaGa was “inactive” each time.
Consider `CN(C)c1ccc(-c2nc3ncc(Cl)c(N4CCN(CC(=O)Nc5nccs5)CC4)c3[nH]2)cc1`, for which the Potency entry in the test on MCC-13, with MCC-26, in the test on MKL-1, in the test on UISO, in the test with WaGa and in the test with C33A was “inactive” throughout. Further, the Potency result with CASKI, in the test on Es-2, with Hek293T, in the test with JEG-3 and in the test with OV90 was “inactive” in each case.
For `CC1(C)C(N(O)C(=O)Nc2ccc(Cl)cc2)N(c2ccc(Cl)cc2)C(=O)N1CC(=O)NN=CC=Cc1ccc([N+](=O)[O-])o1` (stereo unspecified), the Potency entry in the test with MCC-13, in the test on MCC-26 and in the test on UISO was “inactive” throughout. Also, the Potency in the test on MKL-2 was 23.5 µM (active).
In the case of `Cc1ccccc1C(=O)c1ccc(Nc2ccc(Br)cc2N)cc1Cl`, the Potency entry in the test on MCC-13, with MCC-26, with MKL-1, in the test with CAOV3, with Es-2 and in the test with HeLa was “inactive” throughout. Also, the Potency result with Hek293T, in the test on OV90, in the test on SKOV3, in the test on Tov-21-G and with Tov112D was “inactive” each time.
Take `O=C(CO)N1CCC(c2[nH]nc(-c3ccc(Cl)cc3)c2-c2ccncn2)CC1`: the Potency result with MCC-13, in the test with MCC-26, with MKL-1, in the test with MKL-2, with C33A and in the test on CASKI was “inactive” throughout. Also, the Potency result with Es-2, with HeLa, in the test with Hek293T, in the test on JEG-3, in the test with OV90 and in the test on PA-1 was “inactive” throughout. In addition, the Potency result in the test on SKOV3, in the test with Tov-21-G and in the test on Tov112D was “inactive” throughout.
As for `CO[C@H]1O[C@@H]2O[C@@]3(C)CC[C@@H]4[C@@H](C)CC[C@@H]([C@H]1C)[C@@]24OO3`, the Potency result in the test on MCC-13, in the test on MCC-26, in the test with MKL-1 and in the test with NIH3T3 was “inactive” in each case. In addition, the Potency in the test with WaGa is 20.9 µM (active).
Consider `CN[C@@H]1[C@@H](O)[C@@H](O[C@@H]2[C@@H](O)[C@H](O[C@H]3O[C@H](CN)[C@@H](O)[C@H](O)[C@@H]3O)[C@@H](N)C[C@@H]2NC(=O)[C@@H](O)CN)OC[C@]1(C)O`, for which the Potency entry in the test with MCC-13, in the test on MCC-26, in the test on MKL-1, with NIH3T3, in the test with UISO and with WaGa was “inactive” throughout.
Take `O=C1NC(=O)C(=Cc2ccc(-c3ccc(F)cc3O)o2)S1`: the Potency entry in the test with MCC-13, in the test on MCC-26, in the test with MKL-1 and with UISO was “inactive” each time.
`N#CC1(c2cccc(C(=O)Nc3cc(Oc4ccc5nc(NC(=O)C6CC6)sc5n4)ccc3F)c2Cl)CC1`: the Potency was 16.6 µM (active) in the test on MCC-13; 11.8 µM (active) with MCC-26; 10 µM (active) in the test with PA-1; 20 µM (active) in the test on SKOV3; 3.98 µM (active) in the test with Tov-21-G; 5.62 µM (active) with Tov112D. The Potency result in the test on MKL-1, with MKL-2, with C33A, in the test on HeLa and in the test on JEG-3 was “inactive” throughout.
`Cc1c(C(=O)Nc2ccc(N3C[C@@H](C)O[C@@H](C)C3)nc2)cccc1-c1ccc(OC(F)(F)F)cc1`: the Potency entry in the test with MCC-13, in the test with MCC-26, with MKL-1, with MKL-2, in the test on WaGa and in the test on C33A was “inactive” each time. For the same compound, the Potency entry in the test on CASKI, with Es-2, with HeLa, in the test on Hek293T, with JEG-3 and in the test with OV90 was “inactive” in each case. Moreover, the Potency entry in the test on SKOV3, in the test with Tov-21-G and in the test with Tov112D was “inactive” throughout.
`CCC(=O)OCC(=O)[C@@]1(OC(=O)CC)[C@@H](C)C[C@@H]2[C@H]3CCC4=CC(=O)C=C[C@]4(C)[C@@]3(F)[C@@H](O)C[C@@]21C`: the Potency entry in the test with MCC-13, in the test with MCC-26, in the test with MKL-1, in the test with UISO and in the test with WaGa was “inactive” throughout.
On to `Cc1cnc(CNC(=O)c2c(=O)c3ccc(N4CCCN(C)CC4)nc3n3c2sc2ccccc23)cn1`, for which the Potency result in the test on MCC-13, with MCC-26, in the test with MKL-1 and with MKL-2 was “inactive” throughout. Also, the activity change, negative = cytotoxicity was -22% [at 11.6 µM] with C33A; -0.786% [at 11.6 µM] in the test on CASKI; -19% [at 11.6 µM] in the test with Es-2; -13.6% [at 11.6 µM] with HeLa; -21% [at 11.6 µM] in the test with Hek293T; -3.1% [at 11.6 µM] in the test on JEG-3. The activity change, negative = cytotoxicity with OV90 is 10.5% [at 11.6 µM]; in the test on SKOV3 it was -5.43% [at 11.6 µM]; in the test on Tov-21-G, -27.4% [at 11.6 µM]; in the test with Tov112D, -20.9% [at 11.6 µM].
Turning to `CCCCOCCOc1nc(-c2ccc(C(=O)O)c(F)c2)sc1C`, the Potency entry in the test on MCC-13, in the test on MKL-1, in the test with MKL-2, with UISO and with WaGa was “inactive” each time.
On to `O[C@@H](COc1cccc2ncccc12)CN1CCN(C2c3ccccc3[C@@H]3[C@H](c4ccccc42)C3(F)F)CC1` (stereo partly specified), for which the Potency result in the test on MCC-13, in the test with MCC-26, in the test on NIH3T3, in the test on C33A, with CAOV3 and in the test with CASKI was “inactive” each time. The Potency result with Es-2, with HeLa, in the test with Hek293T, in the test with JEG-3, with OV90 and in the test on PA-1 was “inactive” each time. The Potency entry in the test with SKOV3, in the test on Tov-21-G and in the test on Tov112D was “inactive” each time.

The values above are taken from PubChem BioAssay (NCATS).
